Test results published in PubChem BioAssay (NCATS).
Values without a mark were called inactive. Inconclusive results are not listed. Calls of active or inactive are those of the source. Unless noted, calls follow the shape of the dose curve; as a rule, active = well fitted curve in the direction sought with a large enough effect; inconclusive = small, poorly fitted or top-dose-only effect, or another doubt; inactive = no such curve, though single readings can be large; an effect the other way counts as inactive or inconclusive.

Columns and labels:
[1] = biological target: Lysosomal acid glucosylceramidase (Homo sapiens) (UniProt P04062); assay: Glucocerebrosidase-p2 (AID 348; in the data active = potency below about 10 µM; also: potency is read from the fitted curve at half-maximal effect); conditions: purified GBA, blue fluorogenic substrate, 40 min
Lysosomal acid glucosylceramidase (Homo sapiens), sequence (P04062 whole entry, looked up): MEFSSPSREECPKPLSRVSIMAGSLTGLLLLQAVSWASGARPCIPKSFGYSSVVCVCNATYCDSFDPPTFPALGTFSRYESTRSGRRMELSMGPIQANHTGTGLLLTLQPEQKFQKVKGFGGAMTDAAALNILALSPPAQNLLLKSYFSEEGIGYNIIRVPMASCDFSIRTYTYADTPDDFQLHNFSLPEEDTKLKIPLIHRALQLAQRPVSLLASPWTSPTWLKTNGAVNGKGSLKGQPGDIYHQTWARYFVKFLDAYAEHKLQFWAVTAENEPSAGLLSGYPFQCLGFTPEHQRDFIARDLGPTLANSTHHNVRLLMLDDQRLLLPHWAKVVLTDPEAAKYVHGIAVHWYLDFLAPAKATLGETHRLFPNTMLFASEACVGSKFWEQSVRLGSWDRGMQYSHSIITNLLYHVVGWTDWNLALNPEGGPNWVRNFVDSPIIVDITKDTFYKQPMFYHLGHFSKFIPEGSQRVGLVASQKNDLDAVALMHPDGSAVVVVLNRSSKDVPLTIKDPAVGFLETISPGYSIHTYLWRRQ
How it was run: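 Compounds titrated from 0.6 nM upwards against 0.2 nM enzyme in pH 5.9 citric acid/KH2PO4, taurocholate, tween-20; blue fluorogenic substrate 80 uM, 40 min room temperature, stopped and read Ex 365/Em 440 for AC50.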

[2] = AP1 Signaling Pathway (AID 357; active = well fitted curve in either direction with a large enough effect, not every such curve was filed as active;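 also: ME-180 reporter cells stimulated with EGF at its EC50 level; % is scaled to controls: 0 for no effect and ±100 for the full control effect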); conditions: ME-180 AP-1-bla reporter, EGF-induced, beta-lactamase ratio, 5 h; at 7.69 µM (top of the series) unless noted
How it was run: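 Cells are seeded overnight, exposed to compound titrations and an EC50 level of EGF for 5 hours at 37 °C, then loaded with CCF4 dye for 2.5 hours. Beta-lactamase activity under the AP-1 element is read as a blue/green ratio.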

[3] = NFAT Signaling Pathway (AID 444; active = well fitted curve in either direction with a large enough effect, not every such curve was filed as active;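 also: carbachol stimulus at about its EC50 of 1 µM final; % is scaled to controls: 0 for no effect and ±100 for the full control effect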); conditions: Jurkat NFAT-bla M1, carbachol, beta-lactamase ratio, 5 h; at 7.69 µM (top of the series) unless noted
How it was run: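 Jurkat cells with NFAT-driven β-lactamase reporter and co-expressed M1 receptor, stimulated with carbachol (final 1 uM, ~EC50), compound titration, 5 h at 37 °C. CCF4 loaded 1 h at RT; 460/530 nm ratio gave %activity and AC50.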

[4] = Stat Signaling Pathway (AID 446; active = well fitted curve in either direction with a large enough effect, not every such curve was filed as active;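 also: ME-180 cervical cancer cells given 40 pM IL-6 alongside compound; SIE-controlled beta-lactamase reporter measured as 460/530 nm FRET emission ratio; % is scaled to controls: 0 for no effect and ±100 for the full control effect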); conditions: ME-180 SIE beta-lactamase reporter, IL-6 stimulated, 5 h; at 7.69 µM (top of the series) unless noted
How it was run: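 Screening format detects activators and inhibitors alike: ME-180 SIE-bla cells stimulated at 40 pM IL-6 for 5 hrs with compound, then dual-emission beta-lactamase read at 405 nm excitation.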

[5] = biological target: Glucocorticoid receptor (Homo sapiens) (UniProt P04150); assay: GR-GFP Redistribution (AID 450;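 active = compounds whose dose series gives a full or clear partial fitted curve of increased nuclear translocation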; also: potency is read from the fitted curve at half-maximal effect); conditions: U2OS GR-GFP nuclear translocation, laser cytometry, 2 h
Glucocorticoid receptor (Homo sapiens), sequence (P04150 whole entry, looked up, the tested form may be a part): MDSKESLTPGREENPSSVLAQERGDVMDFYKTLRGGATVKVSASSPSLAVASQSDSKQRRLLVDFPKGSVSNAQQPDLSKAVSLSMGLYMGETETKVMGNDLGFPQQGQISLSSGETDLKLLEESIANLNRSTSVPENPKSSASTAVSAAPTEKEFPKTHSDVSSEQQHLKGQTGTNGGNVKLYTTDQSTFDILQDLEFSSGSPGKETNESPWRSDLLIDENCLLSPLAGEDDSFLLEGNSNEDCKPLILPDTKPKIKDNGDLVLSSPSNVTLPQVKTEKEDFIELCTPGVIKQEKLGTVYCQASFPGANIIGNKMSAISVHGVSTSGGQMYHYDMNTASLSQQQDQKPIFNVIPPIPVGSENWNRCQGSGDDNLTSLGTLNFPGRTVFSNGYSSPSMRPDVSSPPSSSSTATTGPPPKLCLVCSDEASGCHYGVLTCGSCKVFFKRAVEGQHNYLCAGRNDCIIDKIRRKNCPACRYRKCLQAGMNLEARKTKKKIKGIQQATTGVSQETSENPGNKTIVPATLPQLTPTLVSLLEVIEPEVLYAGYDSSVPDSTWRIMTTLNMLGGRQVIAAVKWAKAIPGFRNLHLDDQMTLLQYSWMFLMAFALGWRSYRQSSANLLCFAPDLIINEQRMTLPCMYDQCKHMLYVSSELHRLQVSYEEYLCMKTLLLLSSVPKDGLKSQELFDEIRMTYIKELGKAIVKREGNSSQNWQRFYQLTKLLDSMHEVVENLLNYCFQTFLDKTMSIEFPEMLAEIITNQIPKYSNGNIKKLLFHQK

[6] = biological target: Glucocorticoid receptor (Homo sapiens) (UniProt P04150); assay: GR-EFC Redistribution (AID 451; calls by dose curve; also: potency is read from the fitted curve at half-maximal effect); conditions: CHO-K1 GR-EFC translocation, beta-gal luminescence, 2 h
How it was run: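 CHO-K1 cells expressing nuclear EA and GR-ED fragments of b-gal; compounds titrated up to 46 uM final, 2 h at 37 C. GR nuclear translocation read as complemented b-gal luminescence after 1 h RT detection.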

[7] = biological target: Mitogen-activated protein kinase 10 (Mus musculus) (UniProt Q61831); assay: JNK3 AlphaScreen Assay (AID 530; active = well fitted curve in either direction with a large enough effect, not every such curve was filed as active;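 also: kinase came from lysate of stimulated human HepG2 cells; signal reports phosphorylation of biotinylated GST-cJun 1-79 at Ser73 with 10 µM ATP; % is scaled to controls: 0 for no effect and ±100 for the full control effect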); conditions: JNK3 lysate, c-Jun phosphorylation; series mostly up to 57.1 µM
How it was run: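 qHTS format: compounds tested as titrations against IL-1beta/TNF-alpha-activated HepG2 lysate JNK3 with biotin-GST-cJun substrate and 10 uM ATP at room temperature. Loss of anti-phospho-cJun AlphaScreen signal indicates inhibition.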

[8] = biological target: 3',5'-cyclic-AMP phosphodiesterase 4B (Homo sapiens) (UniProt Q07343); assay: qHTS Assay for Inhibitors of PDE-IV (AID 607; active = well fitted activation curve with a large enough effect in the main read-out, with a control signal flat, not every such curve was filed as active; also: % of control where 0% means no effect); conditions: HEK293 ACTOne CNG channel cells, membrane potential fluorescence; series mostly up to 22.9 µM
3',5'-cyclic-AMP phosphodiesterase 4B (Homo sapiens), sequence (Q07343 whole entry, looked up): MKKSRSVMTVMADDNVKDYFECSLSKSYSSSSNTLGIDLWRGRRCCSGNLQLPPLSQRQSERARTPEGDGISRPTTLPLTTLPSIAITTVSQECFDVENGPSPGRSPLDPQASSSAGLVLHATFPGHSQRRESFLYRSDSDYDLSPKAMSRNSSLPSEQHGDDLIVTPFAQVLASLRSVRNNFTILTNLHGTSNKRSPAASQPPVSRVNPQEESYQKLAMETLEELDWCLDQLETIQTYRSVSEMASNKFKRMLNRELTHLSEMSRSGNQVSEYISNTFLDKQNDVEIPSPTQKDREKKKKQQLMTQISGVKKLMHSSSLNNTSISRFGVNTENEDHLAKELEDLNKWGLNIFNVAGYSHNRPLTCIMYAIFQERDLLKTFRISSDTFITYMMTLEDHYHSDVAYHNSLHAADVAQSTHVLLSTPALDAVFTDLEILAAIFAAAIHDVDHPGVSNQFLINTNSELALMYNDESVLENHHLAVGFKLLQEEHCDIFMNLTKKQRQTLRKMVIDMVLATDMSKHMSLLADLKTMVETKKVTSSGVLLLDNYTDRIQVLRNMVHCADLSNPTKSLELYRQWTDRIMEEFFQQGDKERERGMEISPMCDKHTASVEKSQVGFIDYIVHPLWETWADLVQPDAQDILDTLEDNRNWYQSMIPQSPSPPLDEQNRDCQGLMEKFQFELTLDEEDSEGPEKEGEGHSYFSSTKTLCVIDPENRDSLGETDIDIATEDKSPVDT
How it was run: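 The readout is membrane depolarisation from a cAMP-sensing CNG channel, detected with a potential dye at ex 535/em 590. Cells were HEK293-derived (endogenous PDE-IV) at 1000 cells/well, titrated up to 22.9 uM final.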

[9] = biological target: Dual specificity protein kinase CLK4 (Homo sapiens) (UniProt Q9HAZ1); assay: qHTS Assay for Inhibitors of CDC-like Kinase 4 (Kinase-Glo Assay) (AID 1770); conditions: recombinant Clk4, Kinase-Glo ATP depletion luminescence; series mostly up to 66.7 µM; also: nearly all actives have a fitted effect of over 65% in size; also: potency is read from the fitted curve at half-maximal effect
Dual specificity protein kinase CLK4 (Homo sapiens), sequence (Q9HAZ1 whole entry, looked up): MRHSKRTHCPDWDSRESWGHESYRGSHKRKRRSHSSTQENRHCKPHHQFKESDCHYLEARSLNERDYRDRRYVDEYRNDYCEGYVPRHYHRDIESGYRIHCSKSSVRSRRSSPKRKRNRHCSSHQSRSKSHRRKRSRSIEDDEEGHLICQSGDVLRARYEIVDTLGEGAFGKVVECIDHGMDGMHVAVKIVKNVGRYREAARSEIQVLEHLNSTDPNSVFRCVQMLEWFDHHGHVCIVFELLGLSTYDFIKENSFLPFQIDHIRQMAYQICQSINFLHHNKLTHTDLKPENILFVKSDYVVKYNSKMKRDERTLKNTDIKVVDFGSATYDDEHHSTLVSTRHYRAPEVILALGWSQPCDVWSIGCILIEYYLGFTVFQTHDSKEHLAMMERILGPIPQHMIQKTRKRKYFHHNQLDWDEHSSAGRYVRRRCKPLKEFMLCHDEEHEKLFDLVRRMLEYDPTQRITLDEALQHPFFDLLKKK
How it was run: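 Luminescent ATP-depletion read-out (Kinase-Glo) after 4.5 h room-temperature reaction of Clk4 (25 nM final) with RS peptide (100 uM) and ATP (1 uM), pH 7.5 Tris buffer with MgCl2 and DTT.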

[10] = biological target: Dual specificity protein kinase CLK4 (Homo sapiens) (UniProt Q9HAZ1); assay: qHTS Assay for Inhibitors of CDC-like Kinase 4 (ADP-FP Assay) (AID 1795); conditions: Transcreener ADP fluorescence polarization; series mostly up to 50 µM; also: nearly all actives have a fitted effect of over 60% in size; also: potency is read from the fitted curve at half-maximal effect
How it was run: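 Kinase activity was measured as ADP production using Transcreener orange tracer (4 nM) and ADP antibody (1 ug/mL) fluorescence polarization, with ADP calculated from a calibration curve. The 1 h reaction contained 6.25 nM Clk4, 1 uM ATP and 100 uM RS peptide at pH 7.5 with Mg2+.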

[11] = biological target: Ubiquitin carboxyl-terminal hydrolase 1 (Homo sapiens) (UniProt O94782); assay: Inhibitors of USP1/UAF1: Pilot qHTS (AID 504865); conditions: purified USP1/UAF1, Ub-rhodamine cleavage fluorescence; series mostly up to 54.9 µM; also: nearly all actives have a fitted effect of over 35% in size; also: potency is read from the fitted curve at half-maximal effect
Ubiquitin carboxyl-terminal hydrolase 1 (Homo sapiens), sequence (O94782 whole entry, looked up): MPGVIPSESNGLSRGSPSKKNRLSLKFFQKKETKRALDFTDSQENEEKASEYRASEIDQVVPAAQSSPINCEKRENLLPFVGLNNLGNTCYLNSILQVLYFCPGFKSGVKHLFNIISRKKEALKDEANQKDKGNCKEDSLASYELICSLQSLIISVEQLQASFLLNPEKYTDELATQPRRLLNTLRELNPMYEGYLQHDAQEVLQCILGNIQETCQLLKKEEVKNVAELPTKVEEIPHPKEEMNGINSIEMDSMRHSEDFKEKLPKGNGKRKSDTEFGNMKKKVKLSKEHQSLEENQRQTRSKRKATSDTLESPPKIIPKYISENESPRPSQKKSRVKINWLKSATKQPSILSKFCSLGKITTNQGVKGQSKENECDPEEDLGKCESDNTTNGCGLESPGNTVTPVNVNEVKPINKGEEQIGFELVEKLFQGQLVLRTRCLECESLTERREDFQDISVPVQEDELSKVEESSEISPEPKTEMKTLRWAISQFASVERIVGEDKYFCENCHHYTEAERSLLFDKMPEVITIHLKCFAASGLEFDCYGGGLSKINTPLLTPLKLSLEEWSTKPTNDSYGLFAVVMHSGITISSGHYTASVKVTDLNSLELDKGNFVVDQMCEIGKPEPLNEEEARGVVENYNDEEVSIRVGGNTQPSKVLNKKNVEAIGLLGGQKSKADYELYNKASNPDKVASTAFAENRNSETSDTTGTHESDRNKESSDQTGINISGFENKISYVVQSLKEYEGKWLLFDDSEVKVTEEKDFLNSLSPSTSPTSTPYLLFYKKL
How it was run: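 Deubiquitinase activity followed as kinetic rhodamine fluorescence release from 150 nM Ub-Rho. 1 nM USP1/UAF1 with compound, after 15 min room-temperature preincubation, in HEPES pH 7.8 buffer containing TCEP, EDTA, BSA and Tween-20.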

[12] = Primary qHTS for small molecule stabilizers of the endoplasmic reticulum resident proteome: Secreted ER Calcium Modulated Protein (SERCaMP) assay (AID 1508630); conditions: SH-SY5Y GLuc-SERCaMP (Gaussia luciferase released on ER calcium loss) secretion, thapsigargin, luminescence; series mostly up to 38.4 µM; also: % is scaled to controls: 0 for no effect and ±100 for the full control effect
How it was run: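 GLuc-SERCaMP-expressing SH-SY5Y cells, pretreated 16 h with compound, are challenged with thapsigargin to empty ER calcium stores; after 4 h, coelenterazine is added directly to the medium and luminescence is imaged.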

[13] = biological target: Cytochrome P450 2D6 (Homo sapiens) (UniProt P10635); assay: qHTS Assay for Inhibitors and Substrates of Cytochrome P450 2D6 (AID 891); conditions: recombinant CYP2D6, luciferin-ME EGE luminescence; series mostly up to 57.1 µM; also: potency is read from the fitted curve at half-maximal effect; nearly all actives have a fitted effect of over 60% in size
How it was run: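 Human CYP2D6 (5 nM) with 30 uM Luciferin-ME EGE (at Km) in 100 mM KPO4, compound preincubated 10 min, then NADPH regeneration system for 60 min at room temperature. Luciferin read by luminescence; normalized to 1.43 uM quinidine.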

[14] = biological target: Cytochrome P450 1A2 (Homo sapiens) (UniProt P05177); assay: p450-cyp1a2 (AID 410; calls by dose curve; also: potency is read from the fitted curve at half-maximal effect); conditions: recombinant CYP1A2, luciferin-ME demethylation, luminescence; series mostly up to 57 µM
Cytochrome P450 1A2 (Homo sapiens), sequence (P05177 whole entry, looked up): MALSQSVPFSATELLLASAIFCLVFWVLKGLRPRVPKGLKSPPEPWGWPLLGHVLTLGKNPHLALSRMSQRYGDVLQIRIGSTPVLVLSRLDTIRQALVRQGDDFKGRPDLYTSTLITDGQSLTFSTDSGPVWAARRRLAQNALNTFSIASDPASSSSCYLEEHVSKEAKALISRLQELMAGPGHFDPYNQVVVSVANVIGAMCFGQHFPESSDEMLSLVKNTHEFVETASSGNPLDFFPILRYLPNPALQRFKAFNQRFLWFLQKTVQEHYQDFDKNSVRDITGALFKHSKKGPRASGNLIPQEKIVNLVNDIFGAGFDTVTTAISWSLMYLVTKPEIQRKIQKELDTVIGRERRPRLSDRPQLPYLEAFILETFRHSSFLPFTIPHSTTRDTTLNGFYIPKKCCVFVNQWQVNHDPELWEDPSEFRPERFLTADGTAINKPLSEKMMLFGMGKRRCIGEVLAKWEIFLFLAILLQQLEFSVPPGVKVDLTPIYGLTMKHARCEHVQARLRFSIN
How it was run: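 Inhibition was calculated relative to 57 uM furafylline (full inhibition). The reaction used human CYP1A2 at 20nM with Luciferin-ME at its Km, 100uM, driven by an NADPH-regenerating system for 60 min at room temperature.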

[15] = biological target: Cytochrome P450 2C9 (Homo sapiens) (UniProt P11712); assay: qHTS Assay for Inhibitors and Substrates of Cytochrome P450 2C9 (AID 883); conditions: recombinant CYP2C9, luciferin-H luminescence, 60 min; series mostly up to 57.1 µM; also: potency is read from the fitted curve at half-maximal effect; nearly all actives have a fitted effect of over 60% in size
How it was run: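 10nM CYP2C9 + 100uM Luciferin-H (=KM), 25mM KPO4; cpd 10 min 37C; NADPH regen, 60 min 37C; stop/detect with P450 Glo-Buffer 20 min; luminescence. Norm. to 57uM sulphaphenazole as full inhibition.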

[16] = biological target: Cytochrome P450 3A4 (Homo sapiens) (UniProt P08684); assay: qHTS Assay for Inhibitors and Substrates of Cytochrome P450 3A4 (AID 884); conditions: recombinant CYP3A4, Luciferin-PPXE luminescence; series mostly up to 57.1 µM; also: nearly all actives have a fitted effect of over 50% in size; also: potency is read from the fitted curve at half-maximal effect
Cytochrome P450 3A4 (Homo sapiens), sequence (P08684 whole entry, looked up): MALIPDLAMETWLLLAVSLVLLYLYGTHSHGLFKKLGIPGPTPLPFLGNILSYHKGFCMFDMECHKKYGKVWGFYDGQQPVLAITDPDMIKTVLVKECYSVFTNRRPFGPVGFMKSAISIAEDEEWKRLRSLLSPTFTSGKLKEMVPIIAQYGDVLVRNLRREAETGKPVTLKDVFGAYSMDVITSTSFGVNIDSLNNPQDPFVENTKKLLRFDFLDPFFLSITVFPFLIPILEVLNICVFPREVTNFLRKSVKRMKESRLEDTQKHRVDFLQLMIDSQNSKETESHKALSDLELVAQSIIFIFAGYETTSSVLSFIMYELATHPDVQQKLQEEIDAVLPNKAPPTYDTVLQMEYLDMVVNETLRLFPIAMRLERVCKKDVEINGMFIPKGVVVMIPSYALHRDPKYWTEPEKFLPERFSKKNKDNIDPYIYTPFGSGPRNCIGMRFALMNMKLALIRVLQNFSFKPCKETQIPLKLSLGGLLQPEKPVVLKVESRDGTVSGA
How it was run: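 20 nM human CYP3A4 with 25 uM Luciferin-PPXE (at KM) in 200 mM KPO4, preincubated 10 min with compound; NADPH regeneration started a 60 min RT reaction. Luciferin detected by luminescence, normalized to 57 uM ketoconazole as full inhibition.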

[17] = biological target: Cytochrome P450 3A4 (Homo sapiens) (UniProt P08684); assay: qHTS Assay for Activators of Cytochrome P450 3A4 (AID 885); conditions: recombinant CYP3A4, Luciferin-PPXE luminescence, 60 min; series mostly up to 57.1 µM; also: nearly all actives have a fitted effect of over 65% in size
How it was run: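 Steps: enzyme/substrate mix dispensed; compound added, 10 min RT; NADPH regeneration solution added, 60 min RT; luciferin detection buffer stops reaction; 20 min later luminescence measured.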

[18] = biological target: Cytochrome P450 2C19 (Homo sapiens) (UniProt P33261); assay: qHTS Assay for Inhibitors and Substrates of Cytochrome P450 2C19 (AID 899); conditions: recombinant CYP2C19, luciferin-H EGE luminescence; series mostly up to 57.1 µM; also: potency is read from the fitted curve at half-maximal effect; nearly all actives have a fitted effect of over 60% in size
Cytochrome P450 2C19 (Homo sapiens), sequence (P33261 whole entry, looked up): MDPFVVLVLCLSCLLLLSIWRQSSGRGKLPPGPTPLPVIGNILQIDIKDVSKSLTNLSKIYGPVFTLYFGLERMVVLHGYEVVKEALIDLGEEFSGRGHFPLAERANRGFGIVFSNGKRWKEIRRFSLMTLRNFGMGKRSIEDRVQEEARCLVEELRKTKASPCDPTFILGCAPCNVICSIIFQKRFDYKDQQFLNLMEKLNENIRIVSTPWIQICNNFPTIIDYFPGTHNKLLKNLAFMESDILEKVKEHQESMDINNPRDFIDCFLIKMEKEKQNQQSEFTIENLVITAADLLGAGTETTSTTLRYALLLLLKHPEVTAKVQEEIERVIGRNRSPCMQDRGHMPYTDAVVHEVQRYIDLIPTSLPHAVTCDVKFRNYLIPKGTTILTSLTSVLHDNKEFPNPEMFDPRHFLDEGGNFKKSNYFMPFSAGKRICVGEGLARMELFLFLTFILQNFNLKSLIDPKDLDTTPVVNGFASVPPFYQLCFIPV
How it was run: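 Luminescent read-out of luciferin formed from Luciferin-H EGE (10uM, equal to KM). Enzyme 5nM in 50mM KPO4; compound added, 10 min at 37C, then NADPH regenerating system for 60 min at 37C. Full inhibition defined by 57uM ketoconazole.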

SMILES	Potency [1]	activity change, negative = inhibition [2]	activity change, negative = inhibition [3]	activity, negative = inhibition [4]	Potency [5]	Potency [6]	Potency [7]	Potency [8]	Potency [9]	Potency [10]	Potency [11]	outcome [12]	Potency [13]	Potency [14]	Potency [15]	Potency [16]	Potency [17]	Potency [18]
Cc1cnc(CNc2nc(-c3cccc(NS(C)(=O)=O)c3)nc3ccccc23)cn1	> 11.4 µM	-28.3%	19.4%	-4.54%	> 46 µM	> 46 µM	inactive	inactive	inactive	inactive	inactive	inactive	–	–	–	–	–	–
CCNc1ncc2nc(-c3cc(F)cc(F)c3)c(=O)n(CCC#N)c2n1	> 11.4 µM	28.7%	-24.5%	–	> 9.22 µM	> 46 µM	inactive	inactive	31.6 µM (active)	inactive	inactive	inactive	0.0631 µM (active)	–	–	–	–	–
COc1cccc(Nc2ncc3nc(-c4ccccc4)c(=O)n(C)c3n2)c1	> 11.4 µM	-7.32%	-6.92%	4.13%	> 9.22 µM	> 46 µM	inactive	–	inactive	–	inactive	inactive	–	3.16 µM (active)	–	–	–	–
COc1ccc(Oc2ncc3nc(-c4cccc(C#N)c4)c(=O)n(C)c3n2)cc1	> 11.4 µM	-0.821%	-9.84%	-2.78%	> 9.22 µM	> 46 µM	inactive	–	inactive	inactive	inactive	inactive	–	–	–	–	–	–
COc1ccccc1CCn1c(=O)c(-c2ccc(F)c(F)c2)nc2cncnc21	> 11.4 µM	–	1.01%	10.7%	> 9.22 µM	> 46 µM	inactive	–	inactive	inactive	inactive	inactive	–	2 µM (active)	6.31 µM (active)	3.16 µM (active)	inactive	1.26 µM (active)
COc1ccccc1CNc1ccnc(-c2ccccc2CN(C)C)n1	> 11.4 µM	-7.71%	-25.2%	3.25%	> 46 µM	> 46 µM	inactive	–	inactive	inactive	inactive	inactive	–	–	–	–	–	–
Cc1cccc(CNc2ccnc(-c3cccc(C#N)c3)n2)c1	> 11.4 µM	–	–	–	> 46 µM	> 46 µM	–	inactive	11.2 µM (active)	11.2 µM (active)	inactive	inactive	–	0.398 µM (active)	–	1.26 µM (active)	inactive	2.51 µM (active)
O=c1c(-c2cccs2)nc2cnc(N3CCNCC3)nc2n1Cc1cccs1	> 11.4 µM	–	–	–	> 9.22 µM	> 46 µM	inactive	inactive	inactive	inactive	28.2 µM (active)	inactive	–	3.98 µM (active)	–	2.51 µM (active)	inactive	5.01 µM (active)
CS(=O)(=O)Nc1cccc(-c2ccc3ncnc(N4CCOCC4)c3c2)c1	> 11.4 µM	–	–	-11.8%	> 46 µM	> 46 µM	inactive	–	7.94 µM (active)	7.08 µM (active)	inactive	inactive	–	12.6 µM (active)	–	7.94 µM (active)	inactive	–
Cc1cnc(CNc2cc(-c3ccccc3CN(C)C)ncn2)cn1	> 11.4 µM	17.7%	-9.03%	7.96%	> 46 µM	> 46 µM	inactive	inactive	inactive	inactive	inactive	inactive	–	–	–	–	–	–
COCCn1c(=O)c(-c2cccs2)nc2cncnc21	> 11.4 µM	-17.4%	11.8%	-2.25%	> 9.22 µM	> 46 µM	inactive	–	inactive	–	inactive	inactive	–	3.16 µM (active)	–	–	inactive	–
COc1ncc2ncc(=O)n(CCc3ccccc3)c2n1	> 11.4 µM	-10.9%	4.91%	-13.6%	> 9.22 µM	> 46 µM	inactive	inactive	14.1 µM (active)	10 µM (active)	inactive	inactive	–	–	–	–	–	–
Clc1ccccc1-c1cc(NCc2ccccc2)ncn1	> 11.4 µM	0.871%	1.92%	4.36%	> 46 µM	> 46 µM	inactive	–	25.1 µM (active)	–	–	inactive	–	3.98 µM (active)	–	inactive	–	7.94 µM (active)
